Experimental findings from PubChem BioAssay AID597 (National Center for Advancing Translational Sciences (NCATS), 2007) are described below.

SMILES strings stand for the structures. About 60 (0.09%) of roughly 68,000 compounds were called active. The list is a sample of the results. Unmarked numbers belong to inactive results. The call rests on the fitted dose curve; in most records, active means well fitted curve in the direction sought with a large enough effect; inconclusive means small, poorly fitted or top-dose-only effect; inactive means flat fitted curve, though single readings scatter.

This test in a line: qHTS Assay for Epigenetic Modulators. Further: % of control where 0% means no effect. To be noted: mouse C127i GFP locus derepression, cytometry, 30 h; series mostly up to 46.1 µM; GFP derepression (activation): at the top concentration. The source says:
NIH Molecular Libraries Screening Centers Network [MLSCN] NIH Chemical Genomics Center [NCGC] MLSCN Grant: 1 X01 MH079860-01 Assay Provider: Elisabeth D. Martinez, University of Texas SW Medical Center NCGC Assay Overview: The Locus Derepression assay detects the derepression of a GFP reporter that is stably integrated in a region of the genome of murine c127i mammary cells that is presumably silenced. GFP transcription in this construct is controlled by a CMV promoter, which normally is strong and constitutively active. However, this line was selected for lack of constitutive expression of the GFP protein. GFP production can be induced by incubating the cells with histone deacetylase or DNA methyltransferase inhibitors. Compounds that cause derepression of the locus to express GFP are identified by enumerating GFP positive cells using a laser-scanning microplate cytometer. For further details of this screen and follow-up characterization, see R.L. Johnson, W. Huang, A. Jadhav, C.P. Austin, J. Inglese, E.D. Martinez, A Quantitative High-Throughput Screen Identifies Potential Epigenetic Modulators of Gene Expression, Analytical Biochemistry (2008) 375(2):237-48.
NCGC Assay Protocol Summary: Two hundred and fifty cells in 5 uL per well were dispensed into black, clear-bottom 1536-well plates. Twenty-three nL compound was transferred to the assay plate and cells were incubated 30 hours at 37 C. Medium was removed, cells were washed two times with PBS, and GFP-positive cells were enumerated as fluorescent objects between the sizes of 20 to 120 um width and depth using an Acumen Explorer. Keywords: NIH Roadmap, MLSCN, MLI, MLSMR, qHTS, NCGC, qHTS, HDAC, DNMT, HAT, DNA methyltransferases, histone acetyl transferases, histone deacetylases
`Fc1ccccc1OCCCCn1cncn1`: the “GFP derepression (activation)” value is 0%.
As for `O=[n+]1c2c(n([O-])c3cc(Br)ccc31)CCC2`, the “GFP derepression (activation)” value was 5.1%.
As to `COC(=O)[C@H]1[C@H]2C[C@H]3c4[nH]c5ccccc5c4CCN3C[C@@H]2CC[C@@H]1O`, the GFP derepression (activation) result is “inactive”.
In the case of `CCOC(=O)c1cc2occc2n1CC(=O)N1CCN(C(=O)c2ccco2)CC1` it was 2.3%; in that of `Cc1cc2c(cc1C)NC1=C(N2)O[C@H](c2c[nH]c3ccc(COc4ccccc4)cc23)C1=O`, 2.2% [at 9.22 µM]; in that of `NC(=NC(=O)c1ccccc1)C1=C(O)CCC1=O`, -3.4%.
Consider `COc1ccc(-n2c(SC)nc(O)cc2=O)cc1`, for which the “GFP derepression (activation)” value was 0%.
In the case of `O=C(CSc1ncccn1)NC(=O)NCc1ccccc1` it was -1.4%; in that of `NCCCNCCCCN(CCCN)/[N+]([O-])=N/O`, -1.4%.
In the case of `Cn1cccc1C(=O)N1CCC[C@@]2(CCN(Cc3nccs3)C2)C1` it was 4.6% [at 9.22 µM]; in that of `COCCn1c(=O)c(-c2ccccc2)nc2cnc(N3CCOCC3)nc21`, -2.7% [at 9.22 µM].
In the case of `Cn1c(=NC(=O)CSCC(=O)N2CCOCC2)sc2ccccc21` it was 0.2%.
`Cc1ccc2[nH]c(=O)c(COC(=O)c3ccccn3)cc2c1`: the “GFP derepression (activation)” value is 0%.
Turning to `CCOC(=O)c1[nH]c2ccc(C)cc2c1N=C(C)N(C)C`, the “GFP derepression (activation)” value was 3%.
As for `Cc1cc(C(=O)CC#N)c(C)n1CC(F)(F)F`, the figure is 1.2%.
In the case of `Cc1ccc(NC(=O)c2cccc(N(C)C)c2)cc1NC(=O)c1ccc(O)cc1` it was -0.4%; in that of `CCON=C1C(C)(C)C(C)(C)C(C)(C)C1(C)C`, 6.6% [at 9.22 µM].
In the case of `Cc1ccc(S(=O)(=O)N(C)CC(=O)N2CCc3ccccc32)cc1` it was 2.4%; in that of `COc1cccc(-c2cc(NCCc3c[nH]c4ccc(OC)cc34)ncn2)c1`, 5.1% [at 9.22 µM].
Consider `CC(C)c1ccc2c(c1)c(SC(C)(C)C)c(CC(C)(C)C(=O)O)n2Cc1ccc(Cl)cc1`, for which the GFP derepression (activation) entry is “inactive”.
On to `C#CCCCCCCCCCCCCCCCC(=O)O`, for which the “GFP derepression (activation)” value is 2.4%.
In the case of `N#CCCn1c(=O)c(-c2cc(F)cc(F)c2)nc2cnc(Oc3ccccc3)nc21` it was -4.9% [at 9.22 µM]; in that of `CCOc1cccc(NC(=O)CC#N)c1`, 3.4%; in that of `O=C1c2ccccc2C(Nc2ccc3c(c2)OCCO3)N1Cc1ccco1` (stereo not drawn), -3.4%.
As for `CCNCCCNCCCNCCCNCC`, the figure is -0.4%; as for `N#CC1=C(SCc2ccccc2)NC(=O)C(C#N)C12CCCC2` (stereo not drawn), 3.3%.
As for `O=C(c1cccc(F)c1)N1CCC2(CC1)CCN(c1ccccc1)CC2`, the figure is -1.6% [at 9.22 µM].
On to `COc1ccc(OCC(=O)OCC(=O)Nc2ccc(S(=O)(=O)N3CCCCC3)cc2)cc1`, for which the “GFP derepression (activation)” value is 4.8%.
In the case of `O=S(=O)(O)c1ccc(O)c2ncccc12.O=S(=O)(O)c1ccc(O)c2ncccc12.[Zn]` it was 2.3% [at 9.22 µM].
In the case of `Cc1cccc(CNc2ccnc(-c3cccnc3)n2)c1` it was 0% [at 9.22 µM].
In the case of `N#CCCN1CCN(S(=O)(=O)c2ccc(S(=O)(=O)NC3CCCCC3)cc2)CC1` it was -2.3%; in that of `Cc1ccc(-c2nn(CC(C)(C)C)c3ncnc(N)c23)cc1`, 3.8%; in that of `CCn1c(Cc2ccccc2)nnc1SCC(=O)Nc1ccccc1`, -1.7%.
Consider `CCc1c(C)[nH]c(=S)c(C#N)c1C`, for which the “GFP derepression (activation)” value is -0.6%.
As for `COc1ccc(C)cc1NC(=O)CSc1nc(SC)ns1`, the “GFP derepression (activation)” value was 6.4%.
In the case of `CN(C)c1cc[n+](Cc2ccccc2)cc1` it was 2.3%; in that of `Nc1nnc(C2CCCC2)s1`, 0%; in that of `CN(c1nc2ccccc2n2c(-c3ccco3)nnc12)S(=O)(=O)c1ccccc1`, -2.6%.
As for `CN1CCN(CC(O)COCc2ccc3c(c2)OCO3)CC1` (stereo not drawn), the figure is -0.1%; as for `Cn1c(=O)c2cn(-c3cccc4ccccc34)cc2n(C)c1=O`, 2.6%; as for `CC(C)NC(=O)N1CC[C@@]2(CCCN(C(=O)c3cccc(F)c3)C2)C1`, -0.9% [at 9.22 µM].
`CC(=O)c1ccc(Oc2cc(C)nc(-n3nc(C)cc3C)n2)cc1`: the “GFP derepression (activation)” value was 4.2%.
As for `Cc1ccc(-c2nn(-c3ccccc3)cc2CN(Cc2ccccc2)C(=O)CCC(=O)O)o1`, the figure is 2.2%; as for `COc1ccc(N2CCN(Cc3cc(=O)oc4ccc5ccccc5c34)CC2)cc1`, 0%.
In the case of `O=C(NCCCNC(=O)NC1CCCCC1)NC1CCCCC1` it was 0.2%; in that of `FC(F)(F)c1cccc(Nc2ncnc3ccccc23)c1`, 1.2%; in that of `O=C1C2(c3ccccc3)CN(CCCO)CC1(c1ccccc1)CN(CCCO)C2`, 2.1%.
As for `COC(=O)c1sc(=S)n(-c2ccccc2)c1N`, the figure is 1.6%; as for `CCCN1C(=O)C(NC(C)=O)c2cc(OC)ccc21` (stereo not drawn), -0.4%; as for `O=C(NCCc1ccco1)c1nn(Cc2ccccc2)c(=O)c2ccccc12`, -1.2%.
Regarding `CC(C)(C)C(=O)CCN1C(=O)C2(OCCO2)c2ccccc21`, the “GFP derepression (activation)” value is -1.2%.
In the case of `CCC(C(=O)OCCN(CC)CC)c1ccccc1` (stereo not drawn) it was 6.1% [at 20.6 µM]; in that of `Cc1cc(C)c2nc3c(c([C@H](O)[C@@H]4CCCCN4)c2c1)CC/C3=C/c1ccc(Cl)cc1`, 0% [at 9.22 µM]; in that of `CC1=CC(C)(C)N(C(=O)CSc2nnc(-c3ccccc3)o2)c2ccc(C)cc21`, 0%.
As for `O=C(O)c1ccc(NS(=O)(=O)c2cccc3nsnc23)cc1`, the figure is -2.6%; as for `COc1ccccc1C(=O)NCCn1cc(SCC(=O)NCc2ccco2)c2ccccc21`, 1.4%; as for `O=C(Cn1[nH]c(=O)c2ccccc2c1=O)Nc1cccc(-c2nnc3n2CCCCC3)c1`, 1.3%.
As for `COc1ccc(NC(=O)c2c(C)oc3c2CCCC3)cc1`, the figure is 3.4%; as for `CS(=O)(=O)N1CCC[C@@]2(CCN(c3ccncc3)C2)C1`, 0% [at 9.22 µM].
On to `O=C(O)c1ccc(NC(=O)c2cccs2)cc1`, for which the “GFP derepression (activation)” value is 3.2%.
In the case of `O=C(Nc1ccc(Cl)cc1)c1ccsn1` it was 2.2%; in that of `COc1ccc(C2C3=C(CC(C)(C)CC3=O)Oc3ncn4nc(-c5cccnc5)nc4c32)cc1OC` (stereo not drawn), 2.6%.
Take `CN1CCN2c3ccccc3Cc3ccccc3[C@@H]2C1`: the GFP derepression (activation) entry is “inactive”.
In the case of `O=C(CCCn1c(SCC(=O)c2ccc(F)cc2)nc2ccccc2c1=O)NCc1ccco1` it was -1%; in that of `COC(=O)[C@H](C)NC(=O)Nc1ccc(OC(F)(F)F)cc1`, -0.4%; in that of `COC(=O)c1cnn2c(C(F)(F)F)cc(-c3ccco3)nc12`, 0%.
In the case of `COc1ccc(-c2nnc(SC(=O)N3c4ccccc4Sc4ccccc43)o2)cc1` it was 1.5%.
As for `COc1ccccc1-c1nc(NCc2cccs2)c2ccccc2n1`, the figure is 0% [at 9.22 µM].
